From PubChem
G9a block – qHTS Assay for Inhibitors of Histone Lysine Methyltransferase G9a; actives 8.8% (n = 350,000); G9a H3K9 monomethylation, AlphaScreen, 2 h; Histone-lysine N-methyltransferase EHMT2 (Homo sapiens), Q96KQ7; Potency, µM (doses to about 102 µM), hits mostly inhibitors; AID 504332, 2011; further: nearly all actives have a fitted effect of over 75% in size
Target sequence (Q96KQ7 913-1193 limits assumed): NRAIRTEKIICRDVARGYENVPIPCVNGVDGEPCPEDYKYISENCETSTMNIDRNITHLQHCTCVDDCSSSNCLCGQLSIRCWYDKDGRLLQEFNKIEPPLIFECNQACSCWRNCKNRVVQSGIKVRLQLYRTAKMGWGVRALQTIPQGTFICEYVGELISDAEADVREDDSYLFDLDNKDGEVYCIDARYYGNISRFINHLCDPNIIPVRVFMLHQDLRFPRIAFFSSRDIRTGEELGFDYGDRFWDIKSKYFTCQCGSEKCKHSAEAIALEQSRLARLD
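AlphaScreen read-out: biotin-H3K9 peptide (500 nM) methylation by 20 nM enzyme with 20 uM SAM, 2 h at room temperature after 15 min compound preincubation; anti-monomethyl H3K9 antibody plus donor/acceptor beads, 10 min dark.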
PI5P4Ka inh – qHTS for Inhibitors of phosphatidylinositol 5-phosphate 4-kinase (PI5P4K). Phosphatidylinositol 5-phosphate 4-kinase type-2 alpha (Homo sapiens), P48426. PI5P4Kalpha enzyme, ADP-Glo luminescence, 60 min; stronger effect = lower value. max response, %. actives 1.2% (n = 330,000). AID 652105, 2013; active means max response of -50% or lower; inconclusive means between -30% and -50%; inactive means -30% or higher; further: value at the top dose of about 77 µM
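Single end-point luminescence (ADP-Glo) quantified ADP from PI5P4Kalpha turnover; ATP 5 microM final, 1 h at RT, 0.1% CHAPS and 0.28 mM EGTA in HEPES pH 7.4.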
JMJD2A Tudor – qHTS Assay for Inhibitors of JMJD2A-Tudor Domain; AID 504339, 2011; AlphaScreen JMJD2A-Tudor / H3K4me3 peptide binding; Potency, µM (titrated, usually from 114 µM), most hits filed as inhibitors; actives 4.4% (n = 390,000); Lysine-specific demethylase 4A (Homo sapiens), O75164; further: nearly all actives have a fitted effect of over 50% in size
BAZ2B inh – qHTS Assay for Inhibitors of BAZ2B; Bromodomain adjacent to zinc finger domain protein 2B (Homo sapiens), Q9UIF8; AlphaScreen BAZ2B-H3K14Ac peptide displacement; Potency, µM (highest dose often 114 µM), actives largely listed as inhibitors; actives 4.4% (n = 360,000); AID 504333, 2011; further: nearly all actives have a fitted effect of over 60% in size
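Multi-concentration screen (max 110 uM) measuring displacement of acetylated histone H3 peptide from BAZ2B by AlphaScreen, using 50 nM protein, 50 nM peptide and 10 ug/mL streptavidin donor plus Ni-chelate acceptor beads.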
HP1b chromo inh – HTS for Inhibitors of HP1-beta Chromodomain Interactions with Methylated Histone Tails; Chromobox protein homolog 1 (Homo sapiens), P83916; actives 0.56% (n = 390,000); AlphaScreen HP1-beta / biotin-H3K9me3 peptide binding; Potency, µM (doses to about 114 µM), usual class: inhibitors; AID 540317, 2011; further: nearly all actives have a fitted effect of over 70% in size
Target sequence (P83916 whole entry, looked up): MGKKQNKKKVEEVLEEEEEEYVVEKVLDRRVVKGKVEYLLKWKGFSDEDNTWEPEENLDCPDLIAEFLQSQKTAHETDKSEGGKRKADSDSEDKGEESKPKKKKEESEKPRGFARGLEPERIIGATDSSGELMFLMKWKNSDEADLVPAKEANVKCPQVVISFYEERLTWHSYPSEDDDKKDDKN
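HP1-beta protein (50 nM final) preincubated 30 min at room temperature with biotinylated H3(1-18)K9me3 peptide (50 nM) in PBS pH 7.4, 0.01% Tween-20, then compound added for 30 min. AlphaScreen streptavidin donor/nickel chelate acceptor beads (10 ug/mL final), 30 min dark, luminescence read.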
PLK1 PBD block – qHTS for Inhibitors of PLK1-PDB (polo-like kinase 1 - polo-box domain): Primary Screen; Serine/threonine-protein kinase PLK1 (Homo sapiens), P53350; Plk1 PBD binding of FITC phosphopeptide, fluorescence polarization; Potency, µM, actives largely listed as inhibitors; actives 2.8% (n = 360,000); further: series mostly up to about 57 µM; nearly all actives have a fitted effect of over 65% in size
Hits are given with their value; n = inactive; u = inconclusive; x = no result shown; [ ] = remark or other dose. Rows were chosen to be rich in hits. Some 12% of all compounds tested hit in one or more screens of this group. Unless noted, the call rests on the fitted dose curve; in most records, active means well fitted curve in the direction sought with a large enough effect; inconclusive means small, poorly fitted or top-dose-only effect, or another doubt; inactive means no such curve, though single readings can be large; an effect the other way counts as inactive or inconclusive.

SMILES	G9a block	PI5P4Ka inh	JMJD2A Tudor	BAZ2B inh	HP1b chromo inh	PLK1 PBD block
S=C(NCC1CCCO1)N1CCN(c2nc(-c3ccc(Cl)cc3)cs2)CC1 (stereo not drawn)	u	n	u	35µM	u	u
c1ccc2c(C3=NNC(=NC4CC4)SC3)c[nH]c2c1	13µM	n	n	n	n	n
CCCN(C(=O)c1cc2c(s1)-c1c(C)cccc1OC2)c1ccc(OCC)cc1	n	x	n	n	n	x
C/C=C/c1ccc(OCCOc2cc(C=O)ccc2OC)c(OC)c1	n	n	n	n	n	n
COc1cc2c(=O)n(CCCN3CCOCC3)c(=S)[nH]c2c(OC)c1OC	13µM	n	32µM	n	n	u
O=C(COc1ccccc1Cl)Nc1ccccc1C(=O)Nc1cccc(C(=O)O)c1	n	n	n	n	n	n
Cc1ccc(NS(=O)(=O)c2cc(C(=O)N3CCN(C)CC3)ccc2C)cc1	n	n	n	n	n	n
CCc1nnc(NS(=O)(=O)c2ccc(N=Cc3c(C)[nH]n(-c4ccc(C)c(C)c4)c3=O)cc2)s1	n	n	n	50µM	n	u
Cc1ccc(-c2nnc(Nc3cccc(Cl)c3)c3ccccc23)cc1S(=O)(=O)N1CCN(C)CC1	7.9µM	x	u	u	n	x
COCC(=O)N1CCC[C@@]2(CCN(Cc3ccc(C#N)cc3)C2)C1	n[12.7 µM]	x	x	x	x	x
CCNC(=S)NN=C1CCC(C(C)(C)C)CC1 (stereo not drawn)	u	n	n	79µM	n	n
COC(=O)c1ccc(COc2ccc(/C=N/Nc3cccc(C(=O)O)c3)cc2)cc1	8.9µM	n	56µM	u	u	u
O=C(CSc1nc(NS(=O)(=O)c2ccccc2)cc(=O)[nH]1)Nc1ccc(F)cc1	n	x	56µM	u	n	n
CCn1c(Cc2ccccc2)nnc1SCC(=O)c1c(N)n(C2CC2)c(=O)[nH]c1=O	n[12.7 µM]	n	n	n	n	n
CCCCn1c(O)c(N=NC(=O)c2ccccc2NS(=O)(=O)c2cccs2)c2ccccc21	n	u	n	n	n	n
Cc1ccc(OCC(=O)OCC(=O)NC2CCCCCC2)cc1C	x	n	x	x	x	n
CC1(C(=O)NS(=O)(=O)c2ccc(Cl)cc2)CCN1C(=O)c1cccc(F)c1 (stereo not drawn)	x	n	x	x	x	n
Clc1ccccc1CNCC1CCCO1 (stereo not drawn)	n	n	n	n	n	n
CSc1nc2c(c(=O)[nH]c(=O)n2C)n1Cc1ccccc1Cl	x	n	n	n	n	n
CCN(CC)c1ccc(NC(=O)CCCCCN2C(=O)c3ccccc3C2=O)cc1	2.51µM	x	25.1µM	44.7µM	u	n
Cc1ccc(CN2CCN(c3ccccc3)CC2)o1	22µM	n	20µM	50µM	u	n
NC(CSC(c1ccccc1)(c1ccccc1)c1cccc2ccccc12)C(=O)O (stereo not drawn)	x	u	56µM	x	u	27µM
O=C(CN1CCN(c2ccccc2O)CC1)Nc1ccc(S(=O)(=O)N2CCCCCC2)cc1	45µM	n	n	n	n	n
CN(N)C(=S)Nc1ccc(Cl)cc1	15.8µM	n	n	n	n	n
Cc1ccc(Nc2nc(C(=O)N3CCC(C(=O)N4CCN(C)CC4)CC3)cs2)cc1	50µM	n	u	n	n	n
SMILES	G9a block	PI5P4Ka inh	JMJD2A Tudor	BAZ2B inh	HP1b chromo inh	PLK1 PBD block
Cc1ccc(NC(=O)c2cc(N(C)C)ccc2[P+](=O)O)cc1	28µM	x	u	u	n	n
CCCc1nnc(NC(=O)C2CC(=O)N(C3CCCC3)C2)s1 (stereo not drawn)	22µM	n	n	n	n	u
O=c1cc(-c2ccc(F)cc2)nc(SCc2nc(-c3cccc(C(F)(F)F)c3)no2)[nH]1	n	x	n	n	n	x
CN1c2ccsc2/C(=N/Nc2ccccc2)CS1(=O)=O	25µM	n	56µM	u	u	u
CN(C)c1ccc(/C=C(\NC(=O)c2ccccc2)C(=O)NCc2ccncc2)cc1	28µM	n	n	n	n	n
C[n+]1cn(CC(O)COCc2ccccc2)c2ccccc21 (stereo not drawn)	x	n	n	u	n	n
